From PubChem BioAssay (EPA / NIEHS)
Where “and” joins values, the source holds several entries; their conditions need not be identical. Equal values may be shown once. Inconclusive results are not listed. Calls of active or inactive are those of the source. How the source made its calls, unless noted: active means hit-call score of the fitted dose curve at least 0.9, where 1 is the maximum; inactive means score below 0.9.

Experiments:
[1] = BSK_LPS_PGE2: BioMAP Diversity Plus: LPS Assay for Prostaglandin E2 (PGE2) Biomarker Activity (AID 2283082); conditions: primary human HUVEC with PBMC; actives raise or lower the signal;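 on AC50: secreted prostaglandin E2 measured by ELISA in LPS-stimulated co-culture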
Outline: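 ELISA read-out of PGE2 from human umbilical vein endothelial cells co-cultured with peripheral blood mononuclear cells under LPS, 24 h post-dose. Gain or loss of signal scored relative to DMSO baseline.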

[2] = read-out: Macrophage colony-stimulating factor (MCSF), CSF1 (gene 1435); assay: BSK_LPS_MCSF: BioMAP Diversity Plus: LPS Assay for Macrophage colony-stimulating factor (MCSF) Biomarker Activity (AID 2283083); conditions: primary human HUVEC with PBMC; actives raise or lower the signal
Outline: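 HUVEC + PBMC co-culture (human primary), 24 h post-dose; M-CSF by ELISA; gain/loss of signal fitted bidirectionally vs DMSO baseline.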

[3] = read-out: Tissue Factor, F3 (gene 2152); assay: BSK_LPS_TissueFactor: BioMAP Diversity Plus: LPS Assay for Tissue Factor Biomarker Activity (AID 2283084); conditions: primary human HUVEC with PBMC; actives raise or lower the signal
Outline: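 HUVEC/PBMC co-culture, LPS-activated; CD142 ELISA read 24 h post-dose; bidirectional curve fit vs DMSO negative control.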

[4] = read-out: Tumor necrosis factor (Homo sapiens) (UniProt P01375); assay: BSK_LPS_TNFa: BioMAP Diversity Plus: LPS Assay for Tumour Necrosis Factor alpha (TNFa) Biomarker Activity (AID 2283085); conditions: primary human HUVEC with PBMC; actives raise or lower the signal;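 on AC50: TNFa protein level quantified by ELISA in the co-culture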
Outline: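 HUVEC/PBMC co-culture, LPS-stimulated; 24 h post-dose; TNFa by ELISA; gain or loss of signal fitted bidirectionally vs DMSO baseline.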

[5] = read-out: Vascular cell adhesion molecule 1 (VCAM1), VCAM1 (gene 7412); assay: BSK_LPS_VCAM1: BioMAP Diversity Plus: LPS Assay for Vascular cell adhesion molecule 1 (VCAM1) Biomarker Activity (AID 2283086); conditions: primary human HUVEC with PBMC; actives raise or lower the signal
Outline: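 ELISA read-out of VCAM-1 at 24 h post-dosing in an LPS-driven HUVEC/PBMC primary human co-culture; gain or loss of signal fitted bidirectionally against DMSO baseline. Cytotoxicity tracked in parallel cultures by SRB total-protein staining.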

CD38, CD38 (gene 952) = assay: BSK_SAg_CD38: BioMAP Diversity Plus: SAg Assay for CD38 Biomarker Activity (AID 2283087); conditions: primary human HUVEC with PBMC; actives raise or lower the signal
Outline: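 Measures CD38 on a human endothelial/PBMC co-culture driven by SEB and TSST-1, 24 h after compound exposure, using ELISA with fluorescence detection; DMSO defines baseline for bidirectional curve fitting.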

CD40, CD40 (gene 958) = assay: BSK_SAg_CD40: BioMAP Diversity Plus: SAg Assay for CD40 Biomarker Activity (AID 2283088); conditions: primary human HUVEC with PBMC; actives raise or lower the signal
Outline: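 HUVEC/PBMC co-culture, 24 h post-dose; CD40 by ELISA, fluorescence intensity; bidirectional fit vs DMSO negative control.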

[6] = read-out: Monocyte Chemoattractant Protein-1 (MCP1), CCL2 (gene 6347); assay: BSK_SAg_MCP1: BioMAP Diversity Plus: SAg Assay for Monocyte Chemoattractant Protein-1 (MCP1) Biomarker Activity (AID 2283090); conditions: primary human HUVEC with PBMC; actives raise or lower the signal
Outline: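 Values derive from bidirectional fitting of ELISA-measured MCP1 against DMSO controls. Readings were taken 24 h after dosing human vascular endothelial cells co-cultured with peripheral blood mononuclear cells under superantigen stimulation.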

[7] = read-out: E-selectin (Homo sapiens) (UniProt P16581); assay: BSK_SAg_Eselectin: BioMAP Diversity Plus: SAg Assay for Eselectin Biomarker Activity (AID 2283091); conditions: primary human HUVEC with PBMC; actives raise or lower the signal
Outline: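 E-selectin ELISA readout at 24 h post-dosing in human umbilical vein endothelial cell/PBMC co-culture; gain or loss of signal fitted relative to DMSO baseline.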

[8] = read-out: Monokine induced gamma interferon (MIG), CXCL9 (gene 4283); assay: BSK_SAg_MIG: BioMAP Diversity Plus: SAg Assay for Monokine induced gamma interferon (MIG) Biomarker Activity (AID 2283092); conditions: primary human HUVEC with PBMC; actives raise or lower the signal
Outline: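 ELISA readout of MIG/CXCL9; primary human umbilical vein endothelial cells co-cultured with peripheral blood mononuclear cells; 24 h post-dose; gain/loss fit vs DMSO baseline.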

[9] = BSK_SAg_PBMCCytotoxicity: PBMC Cytotoxicity Assessment in the BioMAP Diversity Plus: SAg Assay (AID 2283093); conditions: primary human HUVEC with PBMC;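 further: PBMC viability measured as Alamar Blue reduction fluorescence at 546/580 nm; fitted both ways against DMSO so a hit may be loss or gain of signal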;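 on AC50: PBMC superantigen activated with SEB plus TSST-1 one hour after compound addition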
Outline: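 Alamar Blue reduction (6 h, ex/em 546/580 nm) read after 90 h culture of PBMC pre-dosed 1 h then stimulated with SEB plus TSST-1, 20 ng/mL each. Gain or loss of signal fitted relative to DMSO.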

[10] = read-out: Interleukin-8 (IL8), CXCL8 (gene 3576); assay: BSK_SAg_IL8: BioMAP Diversity Plus: SAg Assay for Interleukin-8 (IL8) Biomarker Activity (AID 2283094); conditions: primary human HUVEC with PBMC; actives raise or lower the signal
Outline: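 HUVEC/PBMC co-culture, 24 h post-dose; IL-8 by ELISA. Gain or loss of signal fitted bidirectionally vs DMSO baseline.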

[11] = BSK_SAg_Proliferation: Cell Proliferation Assessment in the BioMAP Diversity Plus: SAg Assay (AID 2283095); conditions: primary human HUVEC with PBMC;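 further: relative cell number as total protein by SRB absorbance in sub-confluent culture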
Outline: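 HUVEC/PBMC co-culture, 96-well. TCA-fixed (10%), 0.1% SRB stain, A560 at 96 h. Protein content used as viability readout; bidirectional fitting vs DMSO control.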

[12] = BSK_SAg_SRB: Viability Assessment in the BioMAP Diversity Plus: SAg Assay (AID 2283096); conditions: primary human HUVEC with PBMC;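 further: cells read one day after compound addition; hits may be either gain or loss of signal compared with DMSO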
Outline: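 SRB absorbance at 560 nm served as the viability read-out. Cells (HUVEC plus peripheral blood mononuclear cells) were TCA-fixed and stained 24 h post-dosing; activity fitted in both directions against DMSO controls.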

[13] = target: human CYP19A1, CYP19A1 (gene 1588) (UniProt P11511); assay: NVS_ADME_hCYP19A1: NovaScreen (NVS) CYP450-related Enzyme Activity (ADME) Assay for human CYP19A1 (AID 2283098; active means hit-call score of the fitted dose curve at least 0.9, where 1 is the maximum;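 on AC50: potency for inhibitors seen as loss of fluorescent enzyme signal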)
Outline: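 Primary testing was in duplicate at a single 10 uM concentration, with actives followed up in concentration-response series. Fluorescence read-out of recombinant enzyme activity at 0.5 h, cell-free. Acetonitrile was the negative-control baseline.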

[14] = target: human CYP2A6, CYP2A6 (gene 1548) (UniProt P11509); assay: NVS_ADME_hCYP2A6: NovaScreen (NVS) CYP450-related Enzyme Activity (ADME) Assay for human CYP2A6 (AID 2283099; active means hit-call score of the fitted dose curve at least 0.9, where 1 is the maximum)
Outline: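 Insect-cell-expressed human CYP2A6 enzyme activity measured by fluorescence intensity 0.5 hour post-dosing. Compounds screened at 10 uM in duplicate, then hits tested singly in concentration series (max 20 uM); acetonitrile baseline.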

[15] = target: human CYP1A1, CYP1A1 (gene 1543) (UniProt P04798); assay: NVS_ADME_hCYP1A1: NovaScreen (NVS) CYP450-related Enzyme Activity (ADME) Assay for human CYP1A1 (AID 2283100; active means hit-call score of the fitted dose curve at least 0.9, where 1 is the maximum)
Outline: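 Read-out: fluorescence intensity from enzymatic turnover of substrate by recombinant CYP1A1, loss of signal indicating inhibition. Incubation 1 h post-dose. Primary single-point 10 uM in duplicate; actives rerun singly with top concentration 20 uM.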

[16] = target: human CYP2B6, CYP2B6 (gene 1555) (UniProt P20813); assay: NVS_ADME_hCYP2B6: NovaScreen (NVS) CYP450-related Enzyme Activity (ADME) Assay for human CYP2B6 (AID 2283101; active means hit-call score of the fitted dose curve at least 0.9, where 1 is the maximum)
Outline: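 Fluorescence-based enzyme activity of recombinant human CYP2B6, measured 1 h post-dose against acetonitrile vehicle baseline. Screened at a single concentration of 10 uM in duplicate before concentration-response follow-up.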

[17] = target: human CYP1A2, CYP1A2 (gene 1544) (UniProt P05177); assay: NVS_ADME_hCYP1A2: NovaScreen (NVS) CYP450-related Enzyme Activity (ADME) Assay for human CYP1A2 (AID 2283102; active means hit-call score of the fitted dose curve at least 0.9, where 1 is the maximum;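 on AC50: potency for inhibition since loss of fluorescence marks reduced CYP1A2 activity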)
Outline: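 Fluorescence-intensity enzyme activity read-out, taken 0.5 h post-dosing, using insect-cell-derived recombinant CYP1A2 and specific fluorescent substrate. Acetonitrile served as negative control/baseline. Single-concentration duplicate screen at 10 uM, then concentration-response follow-up.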

Measured: AC50

Sequence of human CYP1A1, CYP1A1 (gene 1543) (P04798 whole entry, looked up): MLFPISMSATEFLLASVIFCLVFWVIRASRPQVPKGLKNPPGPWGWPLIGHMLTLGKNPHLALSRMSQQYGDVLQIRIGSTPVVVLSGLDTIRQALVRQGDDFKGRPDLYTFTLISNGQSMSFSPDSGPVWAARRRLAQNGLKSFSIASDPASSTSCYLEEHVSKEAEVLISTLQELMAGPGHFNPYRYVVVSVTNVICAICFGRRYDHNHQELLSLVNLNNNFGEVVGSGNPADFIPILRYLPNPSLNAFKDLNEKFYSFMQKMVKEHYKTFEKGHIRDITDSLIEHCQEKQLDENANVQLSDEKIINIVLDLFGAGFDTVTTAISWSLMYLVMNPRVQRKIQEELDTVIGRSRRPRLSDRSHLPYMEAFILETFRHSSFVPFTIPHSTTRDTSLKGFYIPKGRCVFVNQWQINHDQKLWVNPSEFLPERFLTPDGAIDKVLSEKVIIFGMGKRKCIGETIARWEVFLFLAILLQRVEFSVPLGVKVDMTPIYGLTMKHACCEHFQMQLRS
Sequence of Tumor necrosis factor (Homo sapiens) (P01375 whole entry, looked up): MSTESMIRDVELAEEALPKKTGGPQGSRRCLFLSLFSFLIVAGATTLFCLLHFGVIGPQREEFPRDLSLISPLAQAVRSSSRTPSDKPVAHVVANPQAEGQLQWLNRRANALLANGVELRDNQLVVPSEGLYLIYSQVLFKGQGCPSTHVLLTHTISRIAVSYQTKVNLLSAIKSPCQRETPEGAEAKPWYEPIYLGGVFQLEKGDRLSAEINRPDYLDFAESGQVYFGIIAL
Sequence of human CYP2B6, CYP2B6 (gene 1555) (P20813 whole entry, looked up): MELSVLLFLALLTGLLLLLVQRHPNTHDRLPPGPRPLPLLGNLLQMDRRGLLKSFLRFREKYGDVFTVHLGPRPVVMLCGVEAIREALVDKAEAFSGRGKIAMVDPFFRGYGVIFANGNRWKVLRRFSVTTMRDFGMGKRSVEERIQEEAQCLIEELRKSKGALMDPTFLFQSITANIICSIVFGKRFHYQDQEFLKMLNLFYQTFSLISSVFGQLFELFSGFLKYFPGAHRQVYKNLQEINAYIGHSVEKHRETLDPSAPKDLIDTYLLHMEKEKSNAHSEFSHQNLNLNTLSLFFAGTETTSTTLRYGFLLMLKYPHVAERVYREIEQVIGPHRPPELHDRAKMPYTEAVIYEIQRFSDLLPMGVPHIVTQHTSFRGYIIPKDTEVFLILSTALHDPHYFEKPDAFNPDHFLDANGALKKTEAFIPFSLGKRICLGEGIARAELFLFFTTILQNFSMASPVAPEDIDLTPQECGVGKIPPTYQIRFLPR
Sequence of human CYP1A2, CYP1A2 (gene 1544) (P05177 whole entry, looked up): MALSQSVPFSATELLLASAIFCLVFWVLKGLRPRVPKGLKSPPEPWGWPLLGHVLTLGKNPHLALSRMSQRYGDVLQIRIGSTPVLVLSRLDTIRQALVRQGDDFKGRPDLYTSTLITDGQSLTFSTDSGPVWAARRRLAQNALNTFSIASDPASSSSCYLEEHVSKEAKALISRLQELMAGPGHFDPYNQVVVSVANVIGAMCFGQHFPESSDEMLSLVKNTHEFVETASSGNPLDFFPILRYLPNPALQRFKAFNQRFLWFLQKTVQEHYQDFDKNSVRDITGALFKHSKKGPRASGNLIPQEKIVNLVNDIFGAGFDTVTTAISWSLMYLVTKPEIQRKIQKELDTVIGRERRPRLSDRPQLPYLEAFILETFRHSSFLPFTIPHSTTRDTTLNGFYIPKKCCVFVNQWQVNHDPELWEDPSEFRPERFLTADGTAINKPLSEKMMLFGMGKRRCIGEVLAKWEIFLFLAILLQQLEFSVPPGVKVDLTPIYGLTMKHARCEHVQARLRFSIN
Sequence of E-selectin (Homo sapiens) (P16581 whole entry, looked up): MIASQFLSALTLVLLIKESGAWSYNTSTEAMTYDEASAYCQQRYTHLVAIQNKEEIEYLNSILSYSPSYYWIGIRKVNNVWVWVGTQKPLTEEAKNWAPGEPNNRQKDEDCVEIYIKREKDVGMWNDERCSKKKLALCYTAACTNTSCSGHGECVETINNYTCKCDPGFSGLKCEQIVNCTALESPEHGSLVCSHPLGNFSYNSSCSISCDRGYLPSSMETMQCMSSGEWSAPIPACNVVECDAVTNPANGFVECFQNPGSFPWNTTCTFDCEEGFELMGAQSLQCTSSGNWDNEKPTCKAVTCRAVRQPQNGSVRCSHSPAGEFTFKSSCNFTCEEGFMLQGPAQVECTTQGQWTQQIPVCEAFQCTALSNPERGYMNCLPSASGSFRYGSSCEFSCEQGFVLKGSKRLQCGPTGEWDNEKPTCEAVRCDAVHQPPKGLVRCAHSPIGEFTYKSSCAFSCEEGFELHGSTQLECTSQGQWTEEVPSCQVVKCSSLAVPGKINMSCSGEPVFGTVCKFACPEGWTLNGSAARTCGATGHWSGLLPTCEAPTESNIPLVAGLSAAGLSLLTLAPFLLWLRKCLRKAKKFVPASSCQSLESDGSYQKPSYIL
Sequence of human CYP19A1, CYP19A1 (gene 1588) (P11511 whole entry, looked up): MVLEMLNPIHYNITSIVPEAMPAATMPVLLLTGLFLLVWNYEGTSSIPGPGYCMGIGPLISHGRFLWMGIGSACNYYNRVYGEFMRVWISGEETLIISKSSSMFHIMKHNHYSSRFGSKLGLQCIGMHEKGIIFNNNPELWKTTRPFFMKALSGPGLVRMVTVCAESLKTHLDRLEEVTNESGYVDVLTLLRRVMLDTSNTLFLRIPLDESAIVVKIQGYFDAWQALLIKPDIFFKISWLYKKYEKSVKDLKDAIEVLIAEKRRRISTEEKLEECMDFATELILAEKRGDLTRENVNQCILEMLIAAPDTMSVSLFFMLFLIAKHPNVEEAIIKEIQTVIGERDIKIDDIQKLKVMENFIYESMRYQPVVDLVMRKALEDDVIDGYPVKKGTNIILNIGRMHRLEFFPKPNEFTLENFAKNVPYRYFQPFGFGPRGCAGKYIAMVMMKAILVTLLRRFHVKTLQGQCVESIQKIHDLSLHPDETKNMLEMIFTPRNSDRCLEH
Sequence of human CYP2A6, CYP2A6 (gene 1548) (P11509 whole entry, looked up): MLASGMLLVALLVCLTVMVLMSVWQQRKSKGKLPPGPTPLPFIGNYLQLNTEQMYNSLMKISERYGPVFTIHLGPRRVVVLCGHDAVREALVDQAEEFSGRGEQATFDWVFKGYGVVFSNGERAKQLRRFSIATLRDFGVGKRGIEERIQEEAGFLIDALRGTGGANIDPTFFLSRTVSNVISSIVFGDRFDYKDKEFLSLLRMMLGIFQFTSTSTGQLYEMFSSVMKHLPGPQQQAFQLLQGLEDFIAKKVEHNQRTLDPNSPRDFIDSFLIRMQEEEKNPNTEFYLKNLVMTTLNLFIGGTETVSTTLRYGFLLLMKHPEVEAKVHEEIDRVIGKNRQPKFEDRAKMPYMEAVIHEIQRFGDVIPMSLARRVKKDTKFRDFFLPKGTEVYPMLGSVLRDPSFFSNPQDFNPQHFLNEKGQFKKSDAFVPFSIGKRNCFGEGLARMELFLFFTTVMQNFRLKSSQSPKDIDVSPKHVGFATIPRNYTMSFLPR

CCOC(=O)CC(SP(=S)(OC)OC)C(=O)OCC (stereo not drawn)
active: [14] 1.98 µM | [15] 2.87 µM | [16] 899 nM | [17] 837 nM
inactive: all other assays above

COc1nc(C)nc(NC(=O)NS(=O)(=O)c2ccccc2CCC(F)(F)F)n1
not listed: [13] | [14] | [15] | [16] | [17]
inactive: all other assays above

Cc1ccc(-c2c(Cl)nc(C#N)n2S(=O)(=O)N(C)C)cc1
inactive: [3] | [4] | [9]
active: [1] 30 µM | [2] 31.5 µM | [5] 34 µM | CD38, CD38 (gene 952) 22.5 µM | CD40, CD40 (gene 958) 20 µM | [6] 24.7 µM | [7] 13.5 µM | [8] 28.8 µM | [10] 13.4 µM | [11] 30 µM | [12] 25 µM | [17] 5800 nM

CC1=C(C(=O)Nc2ccccc2)SCCO1
active: [1] 8.8 µM | [17] 6470 nM
not listed: [13] | [14] | [15] | [16]
inactive: all other assays above

CCCCC(CC)COC(=O)c1ccccc1C(=O)OCC(CC)CCCC (stereo not drawn)
active: [2] 4.51 µM | [4] 12.3 µM | CD38, CD38 (gene 952) 7.36 µM | [12] 5 µM | [13] 3.05 µM
not listed: [11] | [14] | [15] | [16] | [17]
inactive: all other assays above

OC(c1ccc(Cl)cc1)(c1cncnc1)c1ccccc1Cl (stereo not drawn)
active: [1] 4.99 µM | [4] 10.9 µM | CD38, CD38 (gene 952) 20 µM | CD40, CD40 (gene 958) 13.8 µM | [6] 25.5 µM | [7] 26.5 µM | [8] 32.9 µM | [9] 3.45 µM | [11] 11.7 µM | [12] 29.3 µM | [14] 2.37 µM | [15] 8.07 µM | [16] 5750 nM
inactive: [2] | [3] | [5]

CCNc1nc(Cl)nc(NC(C)C)n1
active: [4] 6.09 µM | [7] 13.9 µM | [17] 14.8 µM and 9.2 µM
not listed: [14] | [16]
inactive: all other assays above

COC(=O)N(OC)c1ccccc1COc1ccn(-c2ccc(Cl)cc2)n1
active: [1] 0.215 µM | [2] 14.1 µM | [4] 9.8 µM | [5] 13 µM | CD38, CD38 (gene 952) 5.43 µM | CD40, CD40 (gene 958) 15 µM | [6] 4.97 µM | [7] 3.97 µM | [8] 11.9 µM | [9] 0.222 µM | [10] 2.92 µM | [11] 3.97 µM | [12] 8.48 µM | [15] 1.87 µM | [17] 912 nM
inactive: [3] | [13]

COC(=O)c1ccccc1C(=O)OC
not listed: [13] | [14] | [15] | [16] | [17]
inactive: all other assays above

C=CC1(C)OC(=O)N(c2cc(Cl)cc(Cl)c2)C1=O (stereo not drawn)
active: [16] 6.73 µM and 5.83 µM
not listed: [13] | [14]
inactive: all other assays above

CCNc1nc(Cl)nc(NCC)n1
active: [4] 8.37 µM
not listed: [13] | [14] | [16] | [17]
inactive: all other assays above

COP(N)(=O)SC (stereo not drawn)
active: [1] 20 µM
not listed: [14] | [15] | [16] | [17]
inactive: all other assays above
